Compound activity as filed in PubChem BioAssay.
PostGolgi yeast = growth inhibition of a yeast mutant, post-Golgi transport screen. post-Golgi transport phenotypic cell assay. 98,000 compounds, 0.9% hits. AID 739. inhibition, % at 10 µM;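 note: yeast cells grown in 1536-well plates; yeast grown about 18 h at 30C before absorbance read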
Cav3 T inh = human Cav3.2 channel inhibition, primary screen | Cav3.2-expressing cells, Fluo-4 calcium fluorescence FDSS; stronger effect = lower value | AID 449739 | B-score at 10 µM | 100,000 compounds, 4% hits;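 active = single-dose well whose peak fluorescence ratio is a statistical outlier from its plate by either plate-standardised score or position-corrected B-score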
hDAT+cocaine = modulates human dopamine transporter uptake under cocaine. Q01959. LLC-PK1 hDAT cells, [14C]-dopamine uptake with cocaine IC80; actives deviate in either direction. B-score at 10 µM. 110,000 compounds, 1.3% hits. AID 449768;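 active = Z score or B-score, a plate-position-corrected score, falls beyond the plate's 99.7% confidence bounds, in either direction; inactive = both scores lie inside the 99.7% bounds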
Target sequence (Q01959 whole entry, looked up): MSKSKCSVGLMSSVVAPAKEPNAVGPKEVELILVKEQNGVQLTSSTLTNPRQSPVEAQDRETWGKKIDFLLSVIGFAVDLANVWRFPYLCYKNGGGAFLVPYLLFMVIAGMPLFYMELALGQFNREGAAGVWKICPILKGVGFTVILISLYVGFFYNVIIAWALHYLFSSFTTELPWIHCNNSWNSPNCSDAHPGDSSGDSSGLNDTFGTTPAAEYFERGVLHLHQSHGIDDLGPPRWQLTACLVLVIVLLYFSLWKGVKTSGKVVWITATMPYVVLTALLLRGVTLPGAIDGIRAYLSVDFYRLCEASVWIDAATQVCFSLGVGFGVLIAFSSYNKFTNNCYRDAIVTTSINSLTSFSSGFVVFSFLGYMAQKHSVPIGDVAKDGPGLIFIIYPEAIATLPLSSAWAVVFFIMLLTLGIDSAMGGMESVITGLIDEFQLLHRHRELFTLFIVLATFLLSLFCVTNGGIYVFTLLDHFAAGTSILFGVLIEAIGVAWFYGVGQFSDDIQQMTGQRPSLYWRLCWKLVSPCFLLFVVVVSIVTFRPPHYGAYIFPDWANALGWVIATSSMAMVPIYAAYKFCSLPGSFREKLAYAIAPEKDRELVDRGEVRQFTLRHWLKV
PLAP act = activates human placental alkaline phosphatase; activation fold at 20 µM; P05187; AID 696; 96,000 compounds, 1.2% hits; purified PLAP enzyme, luminescent substrate read-out; stronger effect = higher value; in the data active = activation fold above about 2
PostGolgi ctrl = growth of the yeast control strain, post-Golgi counter-screen; inhibition, % at 10 µM; 98,000 compounds, 5% hits; efflux-deficient yeast background strain, growth absorbance A615, 16 h
Each line names hits and unclear results; the compound was inactive in the other large screens; ! = repeats disagree. Only some compounds are listed: those with a hit (about 9.6% of all), similar ones and a draw of the others. Cut-off read from the data, not from the text of the source, unless noted: active = inhibition above about 30%; inactive = the rest.

Cc1ccc(-c2nnc3sc(CCc4ccccc4)nn23)cc1	PostGolgi ctrl 30.2
c1coc(CNc2nc(N3CCCCC3)nc3ccccc23)c1	PostGolgi yeast 40, Cav3 T inh -4.3
Cc1cc(C)c(S(=O)(=O)c2ccccc2)c(OC(=O)c2c(Cl)cccc2Cl)n1	PostGolgi yeast 49, Cav3 T inh -4.6
CCOC(=O)C1=C(C)NC(SCC(=O)Nc2nc(C)cs2)=C(C#N)C1c1cccs1 (stereo not given)	Cav3 T inh -6.9
Cc1c(C(=O)N(C)C)sc2nc(-c3ccccn3)[nH]c(=O)c12	PLAP act 2.9
COc1ccccc1C1CC(c2ccccc2)Nc2ncnn21 (stereo not given)	none
CCOC(=O)NCc1ccc(CNC(=O)OCC)cc1	none
Cc1ccccc1NC(=O)c1ccc(-c2ccc(Cl)cc2Cl)o1	Cav3 T inh -7.49, PostGolgi ctrl 53.8
COc1ccc(-c2cn(-c3ccc(C)cc3)c(=O)n2CC(=O)Nc2cccc(F)c2)cc1	Cav3 T inh -5.03
CCN1CCN(c2cc(C)c3cc(NC(=O)c4ccc(OC)c(OC)c4)ccc3n2)CC1	hDAT+cocaine 2.6
COc1ccc(S(=O)(=O)N(CC(=O)N2CCOCC2)Cc2ccccc2)cc1C	PLAP act 2
O=C(CN(CCO)c1ccccc1)NC12CC3CC(CC(C3)C1)C2	none
Cc1ccc(CNC(=O)C(=O)NCC2OCCN2S(=O)(=O)c2ccc3c(c2)OCCO3)cc1 (stereo not given)	Cav3 T inh -4.5 (no result: PostGolgi yeast, PLAP act, PostGolgi ctrl)
CCc1ccc(NCc2nc3ccccc3c(=O)[nH]2)cc1	hDAT+cocaine -9.19
C=C1CCN([C@H](C(=O)O)C(C)C)S(=O)(=O)c2ccccc21	none (no result: PostGolgi yeast, PLAP act, PostGolgi ctrl)
Cc1ccc(C)c(S(=O)(=O)C(C#N)c2nc3ccccc3nc2N2CC(C)OC(C)C2)c1 (stereo not given)	Cav3 T inh -5.7
CCOC(=O)C1=NN(C(=O)Nc2cccc(C(F)(F)F)c2)C2C(=O)N(c3cccc(C(F)(F)F)c3)C(=O)C12 (stereo not given)	Cav3 T inh -5.7
CCOC(=O)N1CCN(C(=O)c2cccc(-n3c(=S)[nH]c4cc(Cl)ccc4c3=O)c2)CC1	none
COc1cc(NC(C)C(=O)N2CC(C)OC(C)C2)cc(OC)c1 (stereo not given)	none
COC(=O)c1nn(-c2ccccc2)nc1-c1nn(-c2ccccc2)nc1C(=O)OC	PostGolgi yeast 36, PostGolgi ctrl 77
CCOc1ccc(N(C(C)C(=O)NC2CCCCCC2)S(C)(=O)=O)cc1 (stereo not given)	none
CCN(C(=O)CSc1nnc(Cc2cccc3ccccc23)n1N)C1CCS(=O)(=O)C1 (stereo not given)	none
COc1ccc(-c2nnc3ccc(SC)nn23)cc1	none
COc1ccc(NC(=O)CN2CCN(c3nc(-c4cccc(OC)c4)cs3)CC2)cc1	none (no result: PostGolgi yeast, PLAP act, PostGolgi ctrl)
CCOC(=O)Cn1nc(-c2ccc(Cl)cc2)ccc1=O	PostGolgi ctrl 36.5
N#Cc1ccc(C(c2nnnn2C2CCCC2)N2CCC(Cc3ccccc3)CC2)cc1 (stereo not given)	Cav3 T inh -6.2
COc1cccc(CNc2cc(CSc3ccc(Cl)cc3)nc(C)n2)c1	Cav3 T inh -8.2, PLAP act 2
COc1cc(C)ccc1OCCCCN1CC(C)OC(C)C1 (stereo not given)	PostGolgi yeast 60, PostGolgi ctrl 33
O=C(Nc1cccc(C(F)(F)F)c1)c1ccc2nc(N3C(=O)CCC3=O)sc2c1	none
CC(=O)c1ccc(OCC(O)CN2CC(C)OC(C)C2)cc1 (stereo not given)	none
O=C(CSc1nc2ccccc2[nH]1)Nc1ccccc1F	none
O=C(NCCCO)C12CC3CC(CC(C3)C1)C2	none (no result: PostGolgi yeast, PLAP act, PostGolgi ctrl)
CCOC(=O)c1c(-c2ccco2)csc1N	hDAT+cocaine 2.14
Cc1nn(-c2ccccc2)c(C)c1/C=N/O	none
COc1ccc2ccccc2c1C(O)c1nccn1C (stereo not given)	Cav3 T inh -5.6, PLAP act 2
COc1ccccc1NC(=O)N1CCC(c2nc3cc(C)c(C)cc3[nH]2)CC1	none (no result: PostGolgi yeast, PLAP act, PostGolgi ctrl)
COC(=O)c1sccc1NC(=O)Nc1ccc(Cl)c(Cl)c1	hDAT+cocaine -7.91
CCCNC(=O)c1cccc(Cn2nc(C)c(Br)c2C)c1	none
COc1ccc(/C(N)=N/OC(=O)c2cc(-c3ccccc3)nc3ccccc23)cc1	none
CSc1nc(-c2ccccc2)nc(N2CCCC2)c1C(C)=O	PostGolgi ctrl 39
Cc1ccc(NCc2nnc(SCC(=O)Nc3ccccc3)n2CC2CCCO2)c(C)c1 (stereo not given)	Cav3 T inh -4.5
CCOc1ncccc1C(=O)OCC(=O)N1CC(=O)Nc2ccccc21	none
O=C(NCCc1csc(-c2ccc(C(F)(F)F)cc2)n1)c1cccs1	Cav3 T inh -6.12, hDAT+cocaine 2.06, PostGolgi ctrl 82.3
COc1ccccc1S(=O)(=O)Cc1ccc(C(=O)N2CCN(c3ccccc3)CC2)o1	none
O=C(Nc1nc(-c2ccccc2)c(-c2ccccc2)o1)c1ccc(F)cc1	PostGolgi yeast 98, Cav3 T inh -5.8, PostGolgi ctrl 85
COc1ccc(-c2nnc(COc3ccc4ccccc4c3)o2)cc1OC	hDAT+cocaine 2.9
c1ccc2nc(-c3nc4ccccc4[nH]3)ccc2c1	none
CCCCN1Cc2cc(C(=O)c3cc(F)ccc3O)cnc2NC1=O	none
C[C@@H]1NC(=O)c2cc([N+](=O)[O-])cc(I)c2OCC[C@@H](C(N)=O)NC(=O)[C@H](CCC(=O)O)NC1=O	none (no result: PostGolgi yeast, PLAP act, PostGolgi ctrl)
CC(=O)c1ccc(N2CCN(C(=O)C3(S(=O)(=O)c4ccc(Cl)cc4)CC3)CC2)cc1	none
COc1ccc(OC)c(-c2cc(C3CCN(c4ncccc4[N+](=O)[O-])CC3)[nH]n2)c1	none
O=C(Cn1c(-c2cscn2)nc2ccccc21)Nc1ccc2ccccc2c1	Cav3 T inh -4.8
C=C(C)Cn1c(-c2ccc(OC)cc2)nc2ccccc21	Cav3 T inh -5
Cc1ccc(Cn2ncn3c(cc4ccccc43)c2=O)cc1	PostGolgi ctrl 35
Cc1ccc(-n2ncc(C#N)c2/N=C/N2CCOCC2)cc1	none
COC(=O)CSc1nc(N)c(C#N)c(-c2ccco2)c1C#N	PostGolgi ctrl 31.7
CN(Cc1ccccc1)C(=O)CSc1nc2ccccc2c(=O)n1Cc1ccco1	PostGolgi ctrl 55.9
S=c1nc2ccccc2c2nc(-c3ccccc3)[nH]n12	PostGolgi ctrl 43.7 (no result: Cav3 T inh, hDAT+cocaine)
COC(=O)[C@H](Cc1ccccc1)NC(=O)NCCC1=CCCCC1	none
COc1ccc(C(=O)c2coc3ccc(O)c(CN4CCCCC4)c23)cc1	hDAT+cocaine 3.5
Nc1nc(Cl)cc(N2CCC(c3cc(-c4ccc(Cl)cc4)n[nH]3)CC2)n1	PostGolgi ctrl 101.7
Cc1ccc(Cl)cc1N1CCN(C(=O)C2(S(=O)(=O)c3ccc(Cl)cc3)CC2)CC1	Cav3 T inh -6.1, PostGolgi ctrl 40
CC(=O)N1N=C(c2ccc(C)cc2)OC1c1ccc(C(C)C)cc1 (stereo not given)	none
O=C(Cc1coc2ccc3ccccc3c12)NCc1ccccc1	none
C=CCOC(=O)C(C#N)c1nc2ccccc2nc1N1CCN(Cc2ccc3c(c2)OCO3)CC1 (stereo not given)	none (no result: Cav3 T inh)
CCN(CC)S(=O)(=O)c1cccc(C(=O)N[C@H](C(=O)OCC(=O)Nc2ccccc2)C(C)C)c1	Cav3 T inh -9.18
Cc1cc(C)c2c(n1)sc1c(=O)n(Cc3ccccc3Cl)nnc12	PostGolgi ctrl 40 (no result: Cav3 T inh, hDAT+cocaine)
O=C(CCc1ccc(S(=O)(=O)NC2CCCCC2)cc1)Nc1ccccc1	none
